# PubChem BioAssay (NCI)
# This is part of a sample that, as a whole, favours compounds with a hit. Of some 83,000 tested, about 20% had one in any assay.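 Single-concentration screen, 48 h exposure, 96-well plates. Endpoint: percent growth. Below 10 = active.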 Unmarked numbers belong to inactive results. Activity calls are given as the source filed them.
# Columns and labels:
# Test in all cases: NCI-60 one-dose screen, 48 h (100 = growth as untreated, 0 = no growth, -100 = all killed)
# Conditions in all cases: 10 µM unless noted
# HCT-15 colon = test system: HCT-15 colon
# HT29 colon = test system: HT29 colon
# SNB-75 CNS = test system: SNB-75 CNS
# SNB-19 CNS = test system: SNB-19 CNS
# U251 CNS = test system: U251 CNS
# PC-3 prostate = test system: PC-3 prostate
# SK-MEL-5 melanoma = test system: SK-MEL-5 melanoma
# UACC-62 melanoma = test system: UACC-62 melanoma
# LOX IMVI melanoma = test system: LOX IMVI melanoma
# SK-MEL-28 melanoma = test system: SK-MEL-28 melanoma
SMILES,growth (HCT-15 colon),growth (HT29 colon),growth (SNB-75 CNS),growth (SNB-19 CNS) [%],growth (U251 CNS),growth (PC-3 prostate) [%],growth (SK-MEL-5 melanoma),growth (UACC-62 melanoma),growth (LOX IMVI melanoma),growth (SK-MEL-28 melanoma)
CCN(CC)P(=O)(N(CC)CC)N(CCCSC/C=C(\C)CC/C=C(\C)CCC=C(C)C)CCCN1CCN(C)CC1,93.2%,98.9%,93%,92.8,101%,95.5,100%,94.2%,81.3%,107%
CC(=O)Nc1ccc(S(=O)(=O)N2C(=O)CCC2C(=O)Nc2ccccc2)cc1 (stereo unspecified),45.8%,34%,28.9%,45,29.4%,26.7,20.2%,11%,29.9%,48.6%
COc1cccc(-c2nc3sccn3c2-c2ccnc(NCCCNS(=O)(=O)c3ccc(F)cc3)n2)c1,18.1%,26.7%,66.8%,78.4,49.6%,47.7,7.26% (active),6.83% (active),14.4%,
COc1ccc(/C=C/C(=O)c2ccc(NC(=O)CN3CCN(c4cc5c(cc4F)c(=O)c(C(=O)O)cn5C4CC4)CC3)cc2)cc1,108%,114%,89.2%,94.7,98.6%,92.4,94%,93.2%,76.9%,106%
COc1cc2c(cc1OCCCCn1c(-c3cc(=O)c4ccccc4o3)nc3ccccc31)N=C[C@@H]1CCCN1C2=O,106%,102%,101%,93.1,75.3%,94.9,93.6%,99.4%,68.5%,
Cc1oc2ncnc(Nc3ccccc3)c2c1C(=O)NCCO,98.1%,106%,90.7%,93.9,102%,107,97.5%,86.2%,95.4%,
O=C(O)c1cn(C2CC2)c2cc(N3CCN(S(=O)(=O)c4ccc(Cl)c(Cl)c4)CC3)c(F)cc2c1=O,6.24% (active),0.259% (active),13.2%,24.7,12.4%,16.2,2.06% (active),29.6%,1.21% (active),48.5%
O=S(=O)(NCCNc1cc(-c2cn(-c3ccccc3)nc2-c2ccccc2)ccn1)c1ccc(F)cc1,74.2%,88.3%,77.4%,92.5,72.7%,47.6,68.9%,89.4%,78.5%,
Cc1ccc(S(=O)(=O)OCC(=O)Nc2ccc(C(=O)O)c(O)c2)cc1,109%,98.6%,98.8%,108,96.7%,91.3,96.3%,99.9%,78.5%,98.6%
COc1ccc(C(=O)N2CCN(C(=O)c3cc(OC)c(OC)c(OC)c3)CC2)cc1OCCCCOc1cc2c(cc1OC)C(=O)N1CCC[C@H]1C=N2,118%,45.8%,110%,99.4,101%,104,71%,97.2%,106%,136%
CC(C)C(C(=O)CCN(C)C)c1ccc(Cl)cc1 (stereo unspecified),92.6%,106%,87.8%,95.1,83.7%,86.9,102%,89.7%,98.5%,107%
CCCCCCCCCN1C(=O)/C(=c2\sc3n(c2=O)C2C(NN=3)N(CC)C(=O)N2CC)c2ccccc21 (stereo unspecified),73%,7.96% (active),-14.4% (active),39.7,25.1%,34.3,72.9%,23.7%,19.4%,41.3%
CC(=O)Nc1ccc(S(=O)(=O)NC(CCC(=O)Nc2ccc(Cl)cc2)C(=O)O)cc1 (stereo unspecified),98.9%,106%,69.2%,100,90.6%,97.5,97.7%,67.5%,81.1%,94.4%
COc1cc(C2C=C(C)N=C3SC=CN32)cc(OC)c1OC (stereo unspecified),106%,110%,94.7%,107,103%,94.5,106%,107%,97.8%,109%
O=c1oc2cc(OS(=O)(=O)c3ccccc3)c(Cl)cc2c2c1CCCCCC2,84.6%,67.7%,83.1%,93.3,87.5%,73.9,77.9%,70.3%,90.1%,91.2%
COc1cccc(-n2cc(-c3nc(Cl)c4ccccc4n3)nn2)c1,98.2%,53.1%,72.3%,94,153%,97.5,95.1%,97.4%,109%,95%
COc1ccc(S(=O)(=O)NCCNc2nccc(-c3c(-c4ccccc4)nc4sccn34)n2)cc1,19.4%,25.4%,21.8%,39.3,32.7%,23.1,-80% (active),24.8%,18.8%,31.3%
Cc1ccnc2nc(C(=O)OCC(=O)Nc3ccc(-c4ccccc4)cc3)nn12,105%,108%,95%,103,101%,102,105%,116%,99%,110%
COc1cc(OC)c(C(=O)/C=C/c2cccc(C(F)(F)F)c2)c(OC)c1,6.82% (active),3.81% (active),19.2%,14.2,9.44% (active),41.9,13.2%,-12.1% (active),-16.7% (active),39.1%
NC(=O)c1ccc2c(c1)OCO2,102%,103%,84.2%,109,107%,98.9,99.2%,103%,95.4%,108%
CC/C=C\C[C@H](O)C/C=C1/C(=O)C(Cl)=C[C@@H]1C/C=C\CCCC(=O)O,16.2%,18.7%,71.7%,74.7,17.5%,43.7,69.1%,1.46% (active),4.09% (active),43.7%
O=S(=O)(O)CCl,96.3%,95.9%,86.1%,106,97.1%,91.6,103%,100%,86.8%,102%
CC(=O)N1Cc2ccccc2C(C)Cc2cc(Cl)ccc21 (stereo unspecified),105%,97.6%,101%,101,105%,95.8,103%,98%,105%,112%
COc1ccc(/C=C\c2cc(OC)c(OC)c(OC)c2)c(NS(=O)(=O)c2ccc(C(C)(C)C)cc2)c1O,15.5%,33%,31.9%,46.1,24.3%,34.5,-19.2% (active),39.1%,17%,53.7%
COc1cc(-c2csc(NC(=O)c3cc(C(F)(F)F)cc(C(F)(F)F)c3)n2)cc(OC)c1OC,15.6%,21.3%,52.5%,29.9,21%,10.6,-30.1% (active),3.9% (active),26.5%,40.8%
COc1ccc(/C(=N/O)c2cc(F)c(F)c(OC)c2F)cc1O,22.9%,28%,-11% (active),38.8,18.2%,21.5,14.1%,29.8%,46.5%,66.9%
COc1ccc(C(=O)c2cc(OC)c(OC)c(OC)c2)cc1/C=C/C(=O)c1ccc2c(c1)OCO2,-22.6% (active),-27.2% (active),28.2%,11.8,-19.1% (active),24,8.97% (active),-63.5% (active),-36.5% (active),-57% (active)
